Measured values: publication PMC4336329 (PLoS ONE, 2015)
Screen size: about 310,000 compounds; about 2,200 (0.71%) showed an effect of 50% or more. The effect is printed as a negative number. This excerpt belongs to a sample that is enriched for strong results.

Target: human ether-à-go-go-related gene (hERG) potassium channel (human, UniProt Q12809)
Test: primary screen, population patch clamp on CHO cells stably expressing hERG; higher = less effect of the substance

Chain of human ether-à-go-go-related gene (hERG) potassium channel (Q12809 whole entry, looked up): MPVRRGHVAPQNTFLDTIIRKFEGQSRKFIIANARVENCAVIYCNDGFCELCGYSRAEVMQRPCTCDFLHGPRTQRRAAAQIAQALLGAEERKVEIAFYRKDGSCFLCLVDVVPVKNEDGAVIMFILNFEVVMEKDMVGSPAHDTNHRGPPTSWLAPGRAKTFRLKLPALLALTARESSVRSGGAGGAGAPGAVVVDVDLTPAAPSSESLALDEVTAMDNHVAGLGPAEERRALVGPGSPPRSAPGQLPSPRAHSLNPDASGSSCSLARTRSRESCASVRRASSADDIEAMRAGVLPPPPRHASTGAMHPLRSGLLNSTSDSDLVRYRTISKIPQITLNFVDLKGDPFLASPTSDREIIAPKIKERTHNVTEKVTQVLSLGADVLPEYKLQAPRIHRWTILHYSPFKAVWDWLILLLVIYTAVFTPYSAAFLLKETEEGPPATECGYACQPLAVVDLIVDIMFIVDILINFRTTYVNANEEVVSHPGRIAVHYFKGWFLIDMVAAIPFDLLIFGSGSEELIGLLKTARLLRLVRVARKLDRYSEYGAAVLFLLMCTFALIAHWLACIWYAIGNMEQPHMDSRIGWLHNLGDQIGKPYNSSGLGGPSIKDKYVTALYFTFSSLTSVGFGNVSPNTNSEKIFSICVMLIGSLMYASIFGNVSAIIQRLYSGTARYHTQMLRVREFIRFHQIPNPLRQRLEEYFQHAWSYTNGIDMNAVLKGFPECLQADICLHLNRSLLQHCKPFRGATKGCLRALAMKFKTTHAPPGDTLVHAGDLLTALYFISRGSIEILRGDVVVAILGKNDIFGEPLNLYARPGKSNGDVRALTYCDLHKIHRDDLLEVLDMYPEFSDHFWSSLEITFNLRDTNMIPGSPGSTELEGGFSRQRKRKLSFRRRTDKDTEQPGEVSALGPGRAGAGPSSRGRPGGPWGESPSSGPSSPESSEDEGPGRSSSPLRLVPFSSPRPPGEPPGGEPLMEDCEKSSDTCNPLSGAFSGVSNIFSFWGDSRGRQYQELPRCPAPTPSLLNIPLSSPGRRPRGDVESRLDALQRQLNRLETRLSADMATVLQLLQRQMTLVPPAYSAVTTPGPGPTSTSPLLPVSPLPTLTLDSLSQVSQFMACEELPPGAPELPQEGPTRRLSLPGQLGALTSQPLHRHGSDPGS

Compound	hERG current change (%, negative = inhibition) at 1uM [%]
Nc1nc(Br)c2ccccc2c1-c1ccccc1	9.58
CCN(c1ccccc1)S(=O)(=O)c1cccc(C(=O)NCC2(N(C)C)CCCCC2)c1	-11
CC1CCN(S(=O)(=O)c2ccc3c(c2)c(=O)c(C(=O)NC2CCCC2)cn3C)CC1	9.59
COc1cc(C2C(C(=O)c3cccs3)=C(O)C(=O)N2c2cc(C)on2)ccc1O (centres unmarked)	2.84
COc1ccc(S(=O)(=O)N2N=C(c3cccc(NS(C)(=O)=O)c3)CC2c2ccco2)cc1 (centres unmarked)	16.4
COc1ccccc1NC(=S)NC(NC(=O)c1ccco1)C(Cl)(Cl)Cl (centres unmarked)	4.44
CCOC(=O)c1cnc2c(C(=O)OC)cccc2c1NCc1ccco1	-71.4
COc1ccc(C(CCN2CCOCC2)c2c(OC)cc(OC)c3c(C)cc(=O)oc23)cc1 (centres unmarked)	-32.6
CC(C)c1nc2sc3c(c2c(=O)o1)CCCC3	9.49
Cc1ccc(-n2ncc3c2CCCC3NC(=O)c2ccoc2)cc1C (centres unmarked)	-78.5
COc1ccc(-n2c(NCCN(C)C)nc3sc4c(c3c2=O)CCCCC4)cc1	-69.4
Fc1ccc(Cn2nnc(-c3ccc(Cl)cc3)n2)cc1	11.5
COc1ccccc1-n1c(-c2ccc(Cl)cc2)c[nH]c1=S	9.1
CCOC(=O)C1(CCOc2ccccc2)CCN(Cc2cccc(O)c2)CC1	-28.7
C=CCNC(=O)CSc1ccc(Cl)cc1	13.7
CN(CCNC(=O)C1CCC(=O)N(Cc2ccc(Cl)cc2)C1)CCc1ccccc1 (centres unmarked)	-50.5
COc1ccc(C(=O)N2CCCN(C)CC2)c(OC)c1	11
O=C(c1ccc(-n2cccc2)cc1)N1CCN(Cc2ccccc2)CC1	-59.9
Cc1nc2ncnn2c(C)c1CCC(=O)N1CCc2ccccc21	-66.3
CCN1C(=C(C#N)C#N)C=Cc2ccccc21	15.9
Cc1nc2sc(C(c3cccs3)N3CCN(c4ccccc4)CC3)c(O)n2n1 (centres unmarked)	5.92
COc1ccc(Br)c(C(=O)OCC(=O)NC2CCCCCC2)c1	-1.39
CC(OC(=O)c1cccc(-n2cnnn2)c1)c1nc2ccccc2c(=O)[nH]1 (centres unmarked)	7.2
c1ccc2c(c1)nc(NCc1ccc3c(c1)OCO3)n2CCN1CCOCC1	-40.7
O=C(CCNS(=O)(=O)c1ccc(Cl)cc1)N1CCN(Cc2ccccc2)CC1	-16.1
COc1ccc(N2CC(C(=O)N3CCC4(CC3)CC(=O)c3ccccc3O4)CC2=O)cc1 (centres unmarked)	-34.8
Cc1c(NC(=O)c2ccc3c4c(cccc24)CC3)c(=O)n(-c2ccccc2)n1C	15.3

Compound	hERG current change (%, negative = inhibition) at 1uM [%]
COc1cccc(OC)c1OCCCCN1CCCCC1.O=C(O)C(=O)O	9.21
CCCSc1nc(C)c(C(C)=O)cc1C#N	7.88
CCN(C(=O)COC(=O)CNC(=O)c1ccc(F)cc1)C1CCS(=O)(=O)C1 (centres unmarked)	9.62
COCCNC(=O)NC(=O)COC(=O)C1(c2ccc(Cl)cc2)CC1	6.06
O=C(c1ccc2c(c1)OCO2)C1CCCN(Cc2ccc(OC(F)F)cc2)C1 (centres unmarked)	-53
CC(C)NC(=S)N=Nc1c(O)[nH]c2ccc([N+](=O)[O-])cc12	18.4
COc1ccc(CN(C(=O)COc2ccccc2)c2ccccc2C(=O)O)cc1	22
CC1CN(C(=O)CCC(=O)NCCCN2CCN(Cc3ccccc3)CC2)c2cc(Cl)ccc2O1 (centres unmarked)	-68.1
Br.O=C(CN1C2=NCCN2c2ccccc21)c1ccc(Br)s1	-0.685
O=C(O)Cc1ccc(O)c(F)c1	4.7
O=C(NCCN1CCOCC1)c1cc([N+](=O)[O-])cc([N+](=O)[O-])c1	12.5
CCOC(=O)C1(CCc2ccccc2)CCN(C2Cc3ccccc3C2)CC1	-18.7
Cc1ccc(OCc2cc(C(=O)NCC(C)(C)N3CCOCC3)no2)cc1C	4.83
CCN(CC)CCCNC(=O)C1CCC(CNS(=O)(=O)c2c(C)cc(C)cc2C)CC1 (centres unmarked)	12.6
O=S1(=O)[C@H]2C[C@@H]3C=C[C@]2(CN1Cc1ccc(C(F)(F)F)cc1)O3	4.34
Cc1cc(NC(=O)c2ccccc2)n(-c2ccccc2)n1	12.1
O=C(CCN1CCOCC1)NCC(=O)Nc1ccc(Br)cc1C(=O)c1ccccc1	-17.6
CSc1ccc(/C=C(/NC(=O)c2ccccc2)C(=O)N2CCN(C)CC2)cc1	-48.7
CC(C)C[C@H]1CN=C(Nc2ccccc2)N1CCC(C)c1ccccc1 (some centres unmarked)	-8.04
CN(C)S(=O)(=O)c1cc(NC(=O)CNCCN2CCOCC2)ccc1Cl.O=C(O)C(=O)O	7.62
CC(NC(=O)c1cccnc1)C(c1cccs1)N1CCN(C)CC1 (centres unmarked)	8.63
Clc1ccc2nc(C3CCN(Cc4ccccc4)CC3)[nH]c2c1	-73.7
CCc1nn(CC(=O)NCCCN2CCc3ccccc3C2)c(=O)c2cc3sccc3n12	-53.8
O=C(CSc1nnc(-c2cccnc2)n1Cc1ccco1)c1ccc(Cl)cc1	-21.1
Cc1ccc(S(=O)(=O)N2CCC(C(=O)Nc3ncccc3O)CC2)cc1	-13.8
CC1CCN(CCCn2c(SCC(=O)Nc3ccccc3Cl)nc3ccccc3c2=O)CC1	-34.1
